HUVEC tox TNFa = HUVEC cytotoxicity counter-screen, TNF alpha stimulated | AID 848 | cell count reduction, % at 2 µM | HUVEC TNFalpha-stimulated, Hoechst cell count, imaging | hit rate 0.17% among 93,000;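 active means cell count reduction exceeding the screen mean by over 5 SD, scaled to untreated wells per plate, cut at about 78% in these data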;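 further: cells counted after 24 h of TNF alpha exposure following the 1 h pretreatment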
E-sel TNF inh = blocks E-selectin expression induced by TNF alpha. HUVEC TNFa-induced E-selectin immunofluorescence, high content. inhibition, % at 2 µM. hit rate 0.71% among 120,000;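 active means inhibition above the batch mean plus 3 SD, and confirmed as a hit on visual image review, cut at about 43% in these data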;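 further: 0% = TNF-stimulated DMSO wells and 100% = unstimulated control wells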
S1P2 ag = agonists of human S1P2 receptor. O95136. S1P2-expressing cell line, agonist reporter read-out. activation, % at 4.5 µM. hit rate 0.46% among 97,000; in the data active means activation above about 16%;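 further: 0% = vehicle low control and 100% = maximal reference agonist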
Target sequence (O95136 whole entry, looked up): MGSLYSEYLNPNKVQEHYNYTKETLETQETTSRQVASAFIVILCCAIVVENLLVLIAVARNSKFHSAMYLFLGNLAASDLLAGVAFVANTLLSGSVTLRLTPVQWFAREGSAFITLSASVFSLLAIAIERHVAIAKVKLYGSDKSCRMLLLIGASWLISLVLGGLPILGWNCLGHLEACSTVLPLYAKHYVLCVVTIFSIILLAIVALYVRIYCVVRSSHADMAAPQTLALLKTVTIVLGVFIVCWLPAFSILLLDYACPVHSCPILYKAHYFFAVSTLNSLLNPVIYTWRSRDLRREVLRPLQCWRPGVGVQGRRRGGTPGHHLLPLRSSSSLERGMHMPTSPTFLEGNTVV
cytoskel mod = alters cytoskeleton assembly in HUVEC cells | HUVEC TNFa F-actin phalloidin imaging, high content | inhibition, % at 2 µM | hit rate 0.18% among 91,000;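 active means inhibition above the batch mean plus 3 SD and confirmed as a hit by visual image inspection, cut at about 30% in these data, passing the limit was not always enough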
VCAM1 TNFa inh = reduces TNF alpha induced VCAM1 expression in HUVEC; HUVEC TNFa-induced VCAM-1 immunofluorescence, high-content imaging; inhibition, % at 2 µM; hit rate 0.48% among 95,000; AID 802;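 active means inhibition above the batch mean plus 3 SD, with images confirmed as a hit by eye, cut at about 37% in these data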;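 further: 0% = TNF-stimulated DMSO wells and 100% = unstimulated control wells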
S1P2 antag = antagonists of human S1P2 receptor | cell-based S1P2 antagonist assay, inhibition at 5 uM | O95136 | hit rate 0.21% among 97,000 | inhibition, % at 5 µM | AID 736; in the data active means inhibition above about 45%;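 further: CRE beta-lactamase reporter cells expressing human S1P2 stimulated with S1P; 0% = agonist at EC80 alone and 100% = agonist plus reference antagonist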
The depositor's hits bear a star. Compounds with a hit are over-represented: about 1.6% of the library has one in this group of screens.

CCCCCC(=O)Nc1nc(C)c(-c2csc(Nc3cc(Cl)ccc3OC)n2)s1 was read as HUVEC tox TNFa -3, E-sel TNF inh -12, S1P2 ag 17*, cytoskel mod -16, VCAM1 TNFa inh 16 and S1P2 antag -19.
C=CCN1CCN(C(c2cc(OC)ccc2OC)c2nnnn2CC2CCCO2)CC1 (stereo unspecified) was read as HUVEC tox TNFa -3, E-sel TNF inh 71*, S1P2 ag -6, cytoskel mod -23, VCAM1 TNFa inh 1 and S1P2 antag -1.
Screening COc1cc(CN2CCN(c3cc(C)ccc3C)CC2)cc([N+](=O)[O-])c1O returned HUVEC tox TNFa -2, E-sel TNF inh 0, S1P2 ag -3, cytoskel mod -10, VCAM1 TNFa inh 6 and S1P2 antag 5.
Screening COc1ccc(C(=O)Nc2sc3c(c2C(=O)NCc2ccco2)CCCC3)cc1OC returned HUVEC tox TNFa -11, E-sel TNF inh 13, S1P2 ag 10, cytoskel mod -5, VCAM1 TNFa inh 12 and S1P2 antag -3.
Screening CCC(CC)NC(=O)CCCSc1nc2ccccc2[nH]1 returned E-sel TNF inh -3.
C=CCNc1oc(/C=C/c2ccccc2)nc1C#N was read as E-sel TNF inh -16, S1P2 ag 17*, cytoskel mod -8, VCAM1 TNFa inh -46 and S1P2 antag -22.
For COCCCn1c(=N)c(C(=O)NCC2CCCO2)cc2c(=O)n3ccccc3nc21 (stereo unspecified) the results were HUVEC tox TNFa -3, E-sel TNF inh 10, S1P2 ag 24*, cytoskel mod 27, VCAM1 TNFa inh 10 and S1P2 antag -31.
For CCC(C(=O)OC)n1c(-c2ccccc2)nc2ccccc2c1=O (stereo unspecified) the results were E-sel TNF inh 64*.
Nc1ccc(C(=O)OC2CCOC2=O)cc1[N+](=O)[O-] (stereo unspecified) was read as E-sel TNF inh 4.
Cc1ccc(NC(=O)Cn2nnc(-c3ccccc3NC(=O)c3cccs3)n2)cc1 was read as HUVEC tox TNFa 55, E-sel TNF inh -70, S1P2 ag -9, cytoskel mod -3, VCAM1 TNFa inh 60* and S1P2 antag -3.
`Cc1cccc(NC(=O)c2ccc(NS(=O)(=O)c3c(C)noc3C)cc2)c1` gave HUVEC tox TNFa 0, E-sel TNF inh 100*, S1P2 ag -2, cytoskel mod 9, VCAM1 TNFa inh 4 and S1P2 antag 22.
Screening COc1ccc(-c2nc3ccccc3s2)cc1O returned HUVEC tox TNFa -35, E-sel TNF inh -17, S1P2 ag -4, cytoskel mod -6, VCAM1 TNFa inh -37 and S1P2 antag -4.
`CCNc1nc(N)nc(Oc2ccc(C(=O)OC)cc2)n1` gave HUVEC tox TNFa -18, E-sel TNF inh -17, S1P2 ag -7, cytoskel mod 4, VCAM1 TNFa inh -6 and S1P2 antag -3.
For COc1ccc(C(=O)N(C)c2c(C)n(C)n(-c3ccccc3)c2=O)cc1OC the results were E-sel TNF inh 2.
For CC(=O)c1nnn(-c2nc(N)nc(N(c3ccccc3)c3ccccc3)n2)c1C the results were HUVEC tox TNFa -13, E-sel TNF inh 61*, S1P2 ag -9, cytoskel mod 60, VCAM1 TNFa inh 4 and S1P2 antag -3.
CCCOc1ccccc1C1C(C(=O)OC)=CN(C(C)C)C=C1C(=O)OC was read as HUVEC tox TNFa 21, E-sel TNF inh -9, S1P2 ag 32*, cytoskel mod -20, VCAM1 TNFa inh -15 and S1P2 antag -16.
Screening Cc1cccc(NC(=O)CSc2nc3ccc(NC(=O)CSc4nnnn4-c4ccccc4)cc3s2)c1C returned HUVEC tox TNFa 25, E-sel TNF inh -35, S1P2 ag -2, cytoskel mod -20, VCAM1 TNFa inh 44* and S1P2 antag -14.
For CC(C)OC(=O)c1ccc(NC(=O)c2ccco2)cc1 the results were HUVEC tox TNFa 9, E-sel TNF inh -2, S1P2 ag -1, cytoskel mod -21, VCAM1 TNFa inh -6 and S1P2 antag -3.
Screening CCOC(=O)N1CCN(C(=O)C2CCN(S(=O)(=O)c3cc(OC)ccc3OC)CC2)CC1 returned E-sel TNF inh 72*.

Screening results (PubChem)
